Test systems include SR leukemia; RPMI-8226 leukemia; OVCAR-8 ovarian; OVCAR-5 ovarian; OVCAR-4 ovarian; SK-OV-3 ovarian; IGROV1 ovarian; OVCAR-3 ovarian; HS 578T breast; NCI/ADR-RES ovarian; T-47D breast; BT-549 breast; MDA-MB-435 melanoma; SW-620 colon; MCF7 breast; HCT-116 colon; HCC-2998 colon; KM12 colon; MDA-MB-468 breast.
What all share (experiment): NCI-60 one-dose screen, 48 h (100 = growth as untreated, 0 = no growth, -100 = all killed)
Settings in all cases: 10 µM

Our source for the growth values is PubChem BioAssay (NCI).

Several values for one entry are separate records, joined by “and”; a condition that tells them apart may be missing. Equal entries are not always repeated. Compounds without any hit were thinned out: in the full panel of roughly 83,000, 20% have a hit.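 Method: cells in 96-well plates; compound added at one concentration; 48 h incubation; percent growth measured; values under 10 scored active.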 Activity calls are given as the source filed them.

With `CC(=O)c1ccc(Nc2nc(SCCC(C)C)nc(-c3ccc(F)cc3)c2C#N)cc1`, the growth is 64.9% (inactive) in the assay on SR leukemia; 81.7% (inactive) with RPMI-8226 leukemia; 8.35% (active) in the assay on OVCAR-8 ovarian; 53.4% (inactive) with OVCAR-5 ovarian; -6.74% (active) with OVCAR-4 ovarian; 98.7% (inactive) with SK-OV-3 ovarian. Also, the growth with IGROV1 ovarian was 16% (inactive); in the assay on OVCAR-3 ovarian it was 19% (inactive); in the assay on HS 578T breast, 32% (inactive); in the assay with NCI/ADR-RES ovarian, 23.9% (inactive); in the assay on T-47D breast it was 68.3% (inactive); with BT-549 breast it was 56.7% (inactive). Also, the growth is 73.8% (inactive) with MDA-MB-435 melanoma; 68.5% (inactive) in the assay on SW-620 colon; 59.6% (inactive) in the assay on MCF7 breast; 22% (inactive) with HCT-116 colon; 83.4% (inactive) in the assay with HCC-2998 colon; 81.8% (inactive) in the assay on KM12 colon. For the same compound, the growth in the assay with MDA-MB-468 breast was 69% (inactive).

With `Cn1cc(/C=N/Nc2cccc(Cl)n2)c2ccccc21`, the growth with SR leukemia was 27.6% (inactive); in the assay with RPMI-8226 leukemia it was 47.6% (inactive); in the assay with OVCAR-8 ovarian it was 80.3% (inactive); with OVCAR-5 ovarian, 92.5% (inactive); in the assay with OVCAR-4 ovarian, 60.3% (inactive); with SK-OV-3 ovarian, 92.6% (inactive). In addition, the growth in the assay with IGROV1 ovarian is 46.1% (inactive); with OVCAR-3 ovarian it was 63.3% (inactive); in the assay on HS 578T breast it was 69.4% (inactive); in the assay on NCI/ADR-RES ovarian it was 36.1% (inactive); in the assay on T-47D breast, 47.2% (inactive); in the assay on BT-549 breast it was 43.4% (inactive). Moreover, the growth in the assay on MDA-MB-435 melanoma was 10.7% (inactive); with SW-620 colon it was 65.9% (inactive); with MCF7 breast, 35.9% (inactive); in the assay on HCT-116 colon, 33.3% (inactive); with HCC-2998 colon, 48.5% (inactive); in the assay with KM12 colon, 33.1% (inactive). The growth in the assay with MDA-MB-468 breast was -1.15% (active).

`COc1cc2c3c(n(CCCNCCO)c(=O)c2cc1OC)-c1nc2c(cc1C3=O)OCO2`: the growth in the assay with SR leukemia was 1.88% (active); with RPMI-8226 leukemia, 3.98% (active); with OVCAR-8 ovarian, -69.3% (active); in the assay with OVCAR-5 ovarian, -3.64% (active); in the assay on OVCAR-4 ovarian, 26.1% (inactive); in the assay on SK-OV-3 ovarian it was -14.2% (active). Further, the growth is 12.4% (inactive) in the assay on IGROV1 ovarian; -68.5% (active) in the assay on OVCAR-3 ovarian; 65.6% (inactive) in the assay on HS 578T breast; 84.1% (inactive) in the assay on NCI/ADR-RES ovarian; 1.91% (active) with T-47D breast; 25.3% (inactive) in the assay on BT-549 breast. Besides, the growth is 45.2% (inactive) with MDA-MB-435 melanoma; 20.2% (inactive) with SW-620 colon; -11.4% (active) in the assay on MCF7 breast; -49.8% (active) in the assay on HCT-116 colon; 11.6% (inactive) in the assay with HCC-2998 colon; 40.4% (inactive) in the assay with KM12 colon. Further, the growth in the assay on MDA-MB-468 breast was -58.8% (active).

Regarding `COc1cc(OC(F)(F)F)ccc1C(=O)Nc1sc2c(c1C#N)CCC(=O)C2`, the growth with SR leukemia was 15.1% (inactive); in the assay on RPMI-8226 leukemia, 51.7% (inactive); in the assay with OVCAR-8 ovarian it was 93% (inactive); with OVCAR-5 ovarian, 138% (inactive); with OVCAR-4 ovarian, 62.1% (inactive); in the assay with SK-OV-3 ovarian it was 81.2% (inactive). Moreover, the growth with IGROV1 ovarian is 112% (inactive); in the assay on OVCAR-3 ovarian, 112% (inactive); with HS 578T breast, 75.9% (inactive); in the assay with NCI/ADR-RES ovarian, 75.1% (inactive); in the assay on T-47D breast, -4.87% (active); with BT-549 breast, 14.1% (inactive). The growth with MDA-MB-435 melanoma is 97.9% (inactive); with SW-620 colon, 31.6% (inactive); in the assay with MCF7 breast, 73.2% (inactive); in the assay on HCT-116 colon, 40.7% (inactive); in the assay on HCC-2998 colon, 111% (inactive); in the assay on KM12 colon it was 88.1% (inactive). In addition, the growth with MDA-MB-468 breast was 77.7% (inactive).

For `CN1C(=O)N(C)C2SC(N/N=C/C=C/c3ccccc3)=NC21` (configuration not stated), the growth is 13.2% (inactive) in the assay with SR leukemia; 77.1% (inactive) with RPMI-8226 leukemia; 93.1% (inactive) in the assay with OVCAR-8 ovarian; 92.8% (inactive) in the assay with OVCAR-5 ovarian; 72.4% (inactive) in the assay on OVCAR-4 ovarian; 98.4% (inactive) in the assay with SK-OV-3 ovarian. Further, the growth in the assay on IGROV1 ovarian is 68.5% (inactive); in the assay with OVCAR-3 ovarian, 28.8% (inactive); with HS 578T breast, 89.7% (inactive); in the assay with NCI/ADR-RES ovarian, 73.9% (inactive); with T-47D breast it was 61.8% (inactive); in the assay on BT-549 breast, 64.1% (inactive). The growth in the assay with MDA-MB-435 melanoma is -19.6% (active); in the assay on SW-620 colon it was 63.9% (inactive); with MCF7 breast, 27.6% (inactive); in the assay on HCT-116 colon, 71.6% (inactive); with HCC-2998 colon, 85.3% (inactive); with KM12 colon it was 58% (inactive). The growth with MDA-MB-468 breast was -4.12% (active).

Take `Cc1ccc(F)cc1N/C=c1\s/c(=C(\C#N)C(=O)Nc2ccccc2)n(-c2ccccc2)c1=O`: the growth is 75.4% (inactive) in the assay with SR leukemia; 84.9% (inactive) in the assay on RPMI-8226 leukemia; 53.9% (inactive) with OVCAR-8 ovarian; 72.5% (inactive) in the assay with OVCAR-5 ovarian; -26.9% (active) in the assay with OVCAR-4 ovarian; 78.1% (inactive) with SK-OV-3 ovarian. For the same compound, the growth in the assay with IGROV1 ovarian is 61.5% (inactive); with OVCAR-3 ovarian, 99% (inactive); in the assay with HS 578T breast, 37% (inactive); in the assay on NCI/ADR-RES ovarian, 42.6% (inactive); with T-47D breast it was 76.7% (inactive); in the assay with BT-549 breast, 99.7% (inactive). The growth with MDA-MB-435 melanoma was 98.5% (inactive); in the assay on SW-620 colon it was 105% (inactive); in the assay on MCF7 breast, 38.8% (inactive); with HCT-116 colon, 42% (inactive); with HCC-2998 colon, 92.1% (inactive); with KM12 colon, 84.8% (inactive). Also, the growth with MDA-MB-468 breast is 53% (inactive).

Consider `COc1cc(/C=N/NC(=O)c2ccc3nc(-c4ccc(Cl)cc4)[nH]c3c2)cc(OC)c1OC`, for which the growth in the assay on SR leukemia was -6.5% (active); in the assay with RPMI-8226 leukemia, -23.9% (active); in the assay on OVCAR-8 ovarian, -62.7% (active); in the assay with OVCAR-5 ovarian, 62.6% (inactive); with OVCAR-4 ovarian it was -51.6% (active); in the assay on SK-OV-3 ovarian, -25% (active). The growth in the assay with IGROV1 ovarian is 7.62% (active); in the assay with OVCAR-3 ovarian, -90% (active); with HS 578T breast, -52.1% (active); with NCI/ADR-RES ovarian, 75.7% (inactive); in the assay with T-47D breast, -58.6% (active); in the assay on BT-549 breast it was -81.5% (active). Further, the growth in the assay with MDA-MB-435 melanoma was -67.3% (active); in the assay on SW-620 colon it was -22.1% (active); with MCF7 breast, -72.8% (active); in the assay on HCT-116 colon it was -67.5% (active); in the assay with HCC-2998 colon it was -39.7% (active); in the assay with KM12 colon it was -33% (active). For the same compound, the growth in the assay on MDA-MB-468 breast is 107% (inactive) and -89.3% (active).

Consider `COc1cc(NC(=O)CSc2nnc(-c3ccc4nc(-c5ccc(Cl)cc5)[nH]c4c3)o2)cc(OC)c1OC`, for which the growth was 48% (inactive) in the assay with SR leukemia; 21.3% (inactive) in the assay with RPMI-8226 leukemia; 42.1% (inactive) with OVCAR-8 ovarian; 132% (inactive) in the assay with OVCAR-5 ovarian; 61.9% (inactive) with OVCAR-4 ovarian; 101% (inactive) in the assay on SK-OV-3 ovarian. For the same compound, the growth was 73.8% (inactive) in the assay with IGROV1 ovarian; 71.8% (inactive) with OVCAR-3 ovarian; 50.6% (inactive) in the assay on HS 578T breast; 99.8% (inactive) with NCI/ADR-RES ovarian; 13.2% (inactive) with T-47D breast; 63.1% (inactive) in the assay with BT-549 breast. Further, the growth in the assay with MDA-MB-435 melanoma was 67.8% (inactive); in the assay on SW-620 colon, 80.1% (inactive); in the assay on MCF7 breast it was 29.1% (inactive); in the assay on HCT-116 colon it was 37.1% (inactive); in the assay with HCC-2998 colon, 110% (inactive); in the assay with KM12 colon, 70% (inactive). The growth with MDA-MB-468 breast was 58.3% (inactive).
